Laboratory results published in the supplement of paper PMC8866396.
± gives the standard deviation of the averaged measurements.

Tests used:
IL-6-GFP PC-9GR = test: cell viability (CCK-8 OD) relative to DMSO control (fraction of control); higher = more viable cells; conditions: compound concentration: 10 uM; treatment time: 48 h
Procedure, shortened: (§1)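 A purchased 510-compound library was screened at a final 10 μM for 48 h against PC-9 and PC-9GR lung cancer cells overexpressing IL-6-GFP via a lentiviral construct, seeded at 3000 cells/well in 96-well plates. GFP imaging was done on a parallel plate set. For viability, CCK-8 absorbance was recorded and each well's optical density was divided by that of the vehicle control well. There were two independent replicates.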

IL-6-GFP PC-9 = test: as above; conditions: compound concentration: 10 uM; treatment time: 48 h
Procedure, shortened: as §1

Compound	cell viability (IL-6-GFP PC-9GR)	cell viability (IL-6-GFP PC-9)
CC(C)C12OC1C1OC13C1(C)CCC4=C(COC4=O)C1CC1OC13C2=O (centres undefined) [Triptonide]	0.403 ± 0.18	0.467 ± 0.063
Cc1cccc(C(C)c2c[nH]cn2)c1C.Cl (centres undefined) [Medetomidine HCl]	1.25 ± 0.37	1.09 ± 0.011
COC1=CC2C3Cc4ccc(OC)c(O)c4C2(CCN3C)CC1=O (centres undefined) [Sinomenine]	1.31 ± 0.18	1.19 ± 0.097
O=C(O)CCCc1ccc(N(CCCl)CCCl)cc1 [Chloroambucil]	0.937 ± 0.15	0.97 ± 0.18
COC(=O)CC(O)(CCC(C)(C)O)C(=O)OC1C(OC)=CC23CCCN2CCc2cc4c(cc2C13)OCO4 (centres undefined) [Harringtonine]	0.245 ± 0.14	0.323 ± 0.058
CC12CCC3C(CCC4=C(O)C(=O)CCC43C)C1CCC2=O (centres undefined) [Formestane]	1.4 ± 0.13	0.466 ± 0.055
CC1CC(=O)CC2CCC3C4CCC(O)C4(C)CCC3C12C (centres undefined) [Mesterolone]	1.26 ± 0.32	1.21 ± 0.12
NC(Cc1ccc(N(CCCl)CCCl)cc1)C(=O)O (centres undefined) [Melphalan]	0.78 ± 0.037	0.891 ± 0.076
O.O=P1(N(CCCl)CCCl)NCCCO1 (centres undefined) [Cyclophosphamide Monohydrate]	1.16 ± 0.065	1.2 ± 0.029
CC1CCC2N(C1)CC1C3CC4C(CC(O)C5CC(O)CCC54C)C3CCC1C2(C)O (centres undefined) [Peimine]	1.12 ± 0.26	1.211 ± 0.0049
Cl.Cn1c(CCCC(=O)O)nc2cc(N(CCCl)CCCl)ccc21 [Bendamustine HCl]	1.26 ± 0.066	1.2 ± 0.11
c1ccc2c(c1)Sc1ccccc1N2CC1CN2CCC1CC2 (centres undefined) [Mequitazine]	0.705 ± 0.19	1.01 ± 0.021
O=C(O)C1C2CCC(O2)C1C(=O)[O][Na] (centres undefined) [Sodium Demethylcantharidate]	1.12 ± 0.29	1.31 ± 0.083
O=c1c2ccccc2[se]n1-c1ccccc1 [Ebselen]	0.788 ± 0.063	1.36 ± 0.22
CC(C)(C)NCC(O)c1ccccc1Cl.Cl (centres undefined) [Tulobuterol hydrochloride]	1.07 ± 0.17	1.08 ± 0.15
Cn1c(CCCC(=O)O)nc2cc(N(CCCl)CCCl)ccc21 [Bendamustine]	1.02 ± 0.09	1.02 ± 0.18

Compound	cell viability (IL-6-GFP PC-9GR)	cell viability (IL-6-GFP PC-9)
CN(C)NC(=O)CCC(=O)O [Daminozide]	1.09 ± 0.18	1.28 ± 0.05
CC12CCC3c4ccc(OC(=O)N(CCCl)CCCl)cc4CCC3C1CCC2OP(=O)([O-])[O-].[Na+].[Na+] (centres undefined) [Estramustine phosphate sodium]	0.645 ± 0.29	1.01 ± 0.25
O=C(O)c1nn(Cc2ccc(Cl)cc2Cl)c2ccccc12 [Lonidamine]	1.29 ± 0.1	1.19 ± 0.13
CC(C)C12OC1C1OC13C1(C)CCC4=C(COC4=O)C1CC1OC13C2O (centres undefined) [Triptolide (PG490)]	0.466 ± 0.21	0.447 ± 0.12
O=P1(NCCCl)OCCCN1CCCl (centres undefined) [Ifosfamide]	1.15 ± 0.092	0.8 ± 0.02
CCC1=CC2CN3CCc4c([nH]c5ccccc45)C(C(=O)OC)(C2)C13 (centres undefined) [Catharanthine]	1.02 ± 0.093	1.1 ± 0.1
CC(C)[N+](C)(CCC(C(N)=O)(c1ccccc1)c1ccccc1)C(C)C.[I-] [Isopropamide Iodide]	0.876 ± 0.069	0.841 ± 0.16
COc1cc2c(cc1O)CC1c3c(cc(O)c(OC)c3-2)CCN1C (centres undefined) [Boldine]	0.922 ± 0.2	1.05 ± 0.11
Cc1c(N)nc(C(CC(N)=O)NCC(N)C(N)=O)nc1C(=O)NC(C(=O)NC(C)C(O)C(C)C(=O)NC(C(=O)NCCc1nc(-c2nc(C(=O)NCCC[S+](C)C)cs2)cs1)C(C)O)C(OC1OC(CO)C(O)C(O)C1OC1OC(CO)C(O)C(OC(N)=O)C1O)c1c[nH]cn1.O=S(=O)([O-])O (centres undefined) [Bleomycin sulfate]	0.653 ± 0.13	0.473 ± 0.051
COc1cc2c(c(OC)c1OC)-c1ccc(OC)c(=O)cc1C(NC(C)=O)CC2 (centres undefined) [Colchicine]	0.584 ± 0.1	0.686 ± 0.078
CCC1(O)C(=O)OCc2c1cc1n(c2=O)Cc2c-1nc1ccccc1c2CCNC(C)C.Cl (centres undefined) [Belotecan (CKD-602) hydrochloride]	0.322 ± 0.15	0.349 ± 0.055
Cn1cc(C2=C(c3cn(C4CCN(Cc5ccccn5)CC4)c4ccccc34)C(=O)NC2=O)c2ccccc21	1.09 ± 0.062	1.09 ± 0.16
C=CCN1CC(C(=O)N(CCCN(C)C)C(=O)NCC)CC2c3cccc4[nH]cc(c34)CC21 (centres undefined) [Cabergoline]	0.968 ± 0.23	1.05 ± 0.21
COc1cc(C2c3cc4c(cc3C(O)C3COC(=O)C23)OCO4)cc(OC)c1OC (centres undefined) [Picropodophyllin (PPP)]	0.668 ± 0.27	0.603 ± 0.07
COC1=CC2C3Cc4ccc(OC)c(O)c4C2(CCN3C)CC1=O.Cl (centres undefined) [Sinomenine hydrochloride]	1.33 ± 0.43	1.28 ± 0.086
CCC1(O)C(=O)OCc2c1cc1n(c2=O)Cc2cc3ccccc3nc2-1 (centres undefined) [Camptothecin]	0.807 ± 0.36	0.364 ± 0.036
